Data published in PubChem BioAssay (Tox21).
Records with an inconclusive call do not appear. Active and inactive are the calls of the source. Calls come from the whole dose curve; as a rule, active = well fitted curve in the direction sought with a large enough effect in the repeat runs; inconclusive = weak or mixed curves; inactive = no such curve, though single readings can be large; an effect the other way counts as inactive or inconclusive.

Assays:
[1] = qHTS RealTime-Glo MT Cell Viability Assay in HepG2 cells - 24 hour (AID 1224867); note: nearly all actives have a fitted effect of over 50% in size
Method in brief: (§1)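 HepG2 cells (600/well) were dispensed with RealTime-Glo reagents, incubated 5 h at 37 °C, then treated with compounds in DMSO for up to 40 h. Nonlytic NanoLuc luminescence reflecting viable cells was read at each stated time point.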

[2] = qHTS RealTime-Glo MT Cell Viability Assay in HEK293 cells - 32 hour (AID 1224868); note: top concentration of the series differs between compounds; nearly all actives have a fitted effect of over 50% in size
Method in brief: (§2)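 HEK293 cells seeded with NanoLuc/prosubstrate reagent, rested 5 h at 37 C, then dosed and kept at 37 C up to 40 h. Nonlytic real-time luminescence from viable cells read at 0, 8, 16, 24, 32 and 40 h.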

[3] = A CellTox Green Cytotoxicity Assay to monitor cytotoxicity in HEK293 cells - 0 hour (AID 1224869); note: nearly all actives have a fitted effect of over 50% in size
Method in brief: (§3)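 Nonlytic real-time cytotoxicity: HEK293 + CellTox Green reagent plated, 5 h preincubation, pintool compound addition (23 nL in DMSO), 37 C for 40 h, fluorescence measured at successive time points.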

[4] = qHTS RealTime-Glo MT Cell Viability Assay in HepG2 cells - 40 hour (AID 1224870); note: nearly all actives have a fitted effect of over 50% in size
Method in brief: (§4)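 HepG2 cells (600/well) mixed with RealTime-Glo MT reagent, settled 5 h at 37 C/5% CO2 before compound addition. Nonlytic NanoLuc luminescence from viable-cell prosubstrate reduction read repeatedly during 40 h treatment at 37 C.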

[5] = A CellTox Green Cytotoxicity Assay to monitor cytotoxicity in HEK293 cells - 40 hour (AID 1224871); note: nearly all actives have a fitted effect of over 45% in size
Method in brief: as §3

[6] = qHTS RealTime-Glo MT Cell Viability Assay in HEK293 cells - 16 hour (AID 1224872)
Method in brief: as §2

[7] = qHTS RealTime-Glo MT Cell Viability Assay in HepG2 cells - 8 hour (AID 1224873); note: nearly all actives have a fitted effect of over 55% in size
Method in brief: as §4

[8] = qHTS RealTime-Glo MT Cell Viability Assay in HEK293 cells - 40 hour (AID 1224874); conditions: RealTime-Glo luminescence; max response: stronger effect = lower value; note: nearly all actives have a fitted effect of over 50% in size
Method in brief: (§5)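 Cells were seeded together with NanoLuc luciferase and a prosubstrate that viable cells reduce to a luciferase substrate. After a 5 h incubation at 37 C/5% CO2, compounds were added and luminescence was measured repeatedly during 40 h of treatment.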

[9] = A CellTox Green Cytotoxicity Assay to monitor cytotoxicity in HEK293 cells - 24 hour (AID 1224875); note: series mostly up to about 77 µM; nearly all actives have a fitted effect of over 45% in size
Method in brief: as §3

[10] = A CellTox Green Cytotoxicity Assay to monitor cytotoxicity in HepG2 cells - 16 hour (AID 1224876); note: nearly all actives have a fitted effect of over 45% in size
Method in brief: (§6)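 Read-out is fluorescence of a cyanine dye excluded from live cells that stains DNA of dead HepG2 cells, with signal proportional to cytotoxicity. Plates were read at 0, 8, 16, 24, 32 and 40 h after compound addition.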

[11] = qHTS RealTime-Glo MT Cell Viability Assay in HepG2 cells - 32 hour (AID 1224877); note: nearly all actives have a fitted effect of over 55% in size
Method in brief: as §1

[12] = A CellTox Green Cytotoxicity Assay to monitor cytotoxicity in HepG2 cells - 24 hour (AID 1224878); note: nearly all actives have a fitted effect of over 45% in size
Method in brief: as §6

[13] = A CellTox Green Cytotoxicity Assay to monitor cytotoxicity in HepG2 cells - 40 hour (AID 1224879); note: nearly all actives have a fitted effect of over 40% in size
Method in brief: as §6

[14] = qHTS RealTime-Glo MT Cell Viability Assay in HEK293 cells - 0 hour (AID 1224880)
Method in brief: as §5

[15] = A CellTox Green Cytotoxicity Assay to monitor cytotoxicity in HEK293 cells - 32 hour (AID 1224881); note: nearly all actives have a fitted effect of over 40% in size
Method in brief: as §3

[16] = A CellTox Green Cytotoxicity Assay to monitor cytotoxicity in HepG2 cells - 0 hour (AID 1224882); note: nearly all actives have a fitted effect of over 35% in size
Method in brief: as §6

[17] = A CellTox Green Cytotoxicity Assay to monitor cytotoxicity in HepG2 cells - 32 hour (AID 1224883); note: nearly all actives have a fitted effect of over 50% in size
Method in brief: as §6

[18] = A CellTox Green Cytotoxicity Assay to monitor cytotoxicity in HEK293 cells - 8 hour (AID 1224884); note: nearly all actives have a fitted effect of over 35% in size
Method in brief: as §3

[19] = qHTS RealTime-Glo MT Cell Viability Assay in HepG2 cells - 16 hour (AID 1224885); note: nearly all actives have a fitted effect of over 50% in size
Method in brief: as §1

[20] = qHTS RealTime-Glo MT Cell Viability Assay in HEK293 cells - 24 hour (AID 1224886)
Method in brief: as §2
% is set by controls: 0 for no effect and ±100 for the full control effect.

CN1C[C@@H]2C[C@H]1CN2c1cc2c(cc1F)c(=O)c(C(=O)O)cn2C1CC1
inactive: activity change, negative = cytotoxicity [1] 5.55% [at 15.8 µM] | activity change, negative = cytotoxic [2] 9.47% [at 15.8 µM] | cytotoxicity [3] -0.324% [at 15.8 µM] | activity change, negative = cytotoxic [4] 1.94% [at 15.8 µM] | cytotoxicity increase [5] -7.03% [at 15.8 µM] | activity change, negative = cytotoxicity [6] 1.79% [at 15.8 µM] | viability change, negative = cytotoxic [7] 8.97% [at 15.8 µM] | max response [8] 11.1% | activity change [9] -6.09% [at 15.8 µM, stronger effect = higher value] | cytotoxicity increase [10] 2.35% [at 15.8 µM] | activity change, negative = cytotoxic [11] 4.04% [at 15.8 µM] | cytotoxicity [12] 0.282% [at 15.8 µM] | cytotoxicity increase [13] 4.83% [at 15.8 µM] | activity change, negative = cytotoxicity [14] -2.3% [at 15.8 µM] | cytotoxicity increase [15] -7.04% [at 15.8 µM] | cytotoxicity [16] 2.16% [at 15.8 µM] | cytotoxicity increase [17] 0.396% [at 15.8 µM] | cytotoxicity increase [18] -14% [at 15.8 µM] | activity change, negative = cytotoxic [19] 6.14% [at 15.8 µM] | activity change, negative = cytotoxicity [20] 4.15% [at 15.8 µM]

COc1ccc2c(c1)c1c3n2CCN(C)C3=NCC1
inactive: outcome [1] | Potency [2] | Potency [3] | outcome [4] | Potency [5] | Potency [6] | outcome [7] | max response [8] 17.6% | Potency [9] | Potency [10] | outcome [11] | Potency [12] | Potency [13] | Potency [14] | Potency [15] | Potency [16] | Potency [17] | Potency [18] | outcome [19] | Potency [20]

CC(=O)C1C(=O)C=C(C)OC1=O (stereo unspecified)
inactive: outcome [1] | Potency [2] | Potency [3] | outcome [4] | Potency [5] | Potency [6] | outcome [7] | max response [8] 1.99% | Potency [9] | Potency [10] | outcome [11] | Potency [12] | Potency [13] | Potency [14] | Potency [15] | Potency [16] | Potency [17] | Potency [18] | outcome [19] | Potency [20]

COC(=O)CCCCC(=O)O
inactive: outcome [1] | Potency [2] | Potency [3] | outcome [4] | Potency [5] | Potency [6] | outcome [7] | max response [8] 8.26% | Potency [9] | Potency [10] | outcome [11] | Potency [12] | Potency [14] | Potency [15] | Potency [16] | Potency [18] | outcome [19] | Potency [20]

C=CCCCCCCCC
inactive: outcome [1] | Potency [2] | Potency [3] | outcome [4] | Potency [5] | Potency [6] | outcome [7] | max response [8] 1.11% | Potency [9] | Potency [10] | outcome [11] | Potency [12] | Potency [13] | Potency [15] | Potency [16] | Potency [17] | Potency [18] | outcome [19] | Potency [20]

C=CC(=O)OCC1CCCO1 (stereo unspecified)
inactive: outcome [1] | Potency [2] | Potency [3] | outcome [4] | Potency [5] | Potency [6] | outcome [7] | max response [8] 0.647% | Potency [10] | outcome [11] | Potency [12] | Potency [13] | Potency [14] | Potency [15] | Potency [16] | Potency [17] | Potency [18] | outcome [19] | Potency [20]

C/C(CC(C)C)=N\O
inactive: outcome [1] | Potency [2] | Potency [3] | outcome [4] | Potency [5] | Potency [6] | outcome [7] | max response [8] -0.628% | Potency [10] | outcome [11] | Potency [12] | Potency [13] | Potency [14] | Potency [15] | Potency [16] | Potency [17] | Potency [18] | outcome [19] | Potency [20]

CC1=C(C(=O)O)N2C(=O)[C@@H](NC(=O)[C@H](N)c3ccccc3)[C@H]2SC1
inactive: outcome [1] | Potency [2] | Potency [3] | outcome [4] | Potency [5] | Potency [6] | outcome [7] | max response [8] 0.975% | Potency [9] | Potency [10] | Potency [12] | Potency [13] | Potency [14] | Potency [15] | Potency [16] | Potency [17] | Potency [18] | outcome [19] | Potency [20]

CCC(=O)CC
inactive: outcome [1] | Potency [2] | Potency [3] | outcome [4] | Potency [5] | Potency [6] | outcome [7] | max response [8] 4.81% | Potency [10] | outcome [11] | Potency [12] | Potency [13] | Potency [14] | Potency [15] | Potency [16] | Potency [17] | Potency [18] | outcome [19] | Potency [20]

CC(=O)O[C@@H]1CC2CCC1(C)C2(C)C (stereo partly specified)
inactive: outcome [1] | Potency [2] | Potency [3] | outcome [4] | Potency [5] | Potency [6] | outcome [7] | max response [8] 5.83% | Potency [9] | Potency [10] | outcome [11] | Potency [12] | Potency [13] | Potency [14] | Potency [15] | Potency [16] | Potency [17] | Potency [18] | outcome [19] | Potency [20]

C[Si]1(C)O[Si](C)(C)O[Si](C)(C)O[Si](C)(C)O[Si](C)(C)O1
inactive: outcome [1] | Potency [2] | Potency [3] | outcome [4] | Potency [5] | Potency [6] | outcome [7] | max response [8] 5.69% | Potency [9] | Potency [10] | Potency [12] | Potency [13] | Potency [14] | Potency [15] | Potency [16] | Potency [17] | Potency [18] | outcome [19] | Potency [20]

O/N=C/C=N/O
inactive: outcome [1] | Potency [2] | Potency [3] | outcome [4] | Potency [5] | Potency [6] | outcome [7] | max response [8] 0.715% | Potency [10] | outcome [11] | Potency [12] | Potency [13] | Potency [14] | Potency [15] | Potency [16] | Potency [17] | Potency [18] | outcome [19] | Potency [20]
